Compounds without any hit were thinned out: in the full panel of roughly 83,000, 20% have a hit.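 The endpoint reported here, percent growth, reads 100 for growth as untreated, 0 for no net growth and -100 for all cells dead.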 Activity calls are given as the source filed them. The calls were made as follows: active = growth percent below 10; inactive = the rest.
Legend:
Assay in all cases: NCI-60 one-dose screen, 48 h (100 = growth as untreated, 0 = no growth, -100 = all killed)
Details in all cases: 10 µM unless noted
DU-145 prostate = tested on: DU-145 prostate
K-562 leukemia = tested on: K-562 leukemia
MALME-3M melanoma = tested on: MALME-3M melanoma
MDA-MB-231 breast = tested on: MDA-MB-231 breast
RXF 393 renal = tested on: RXF 393 renal
SF-268 CNS = tested on: SF-268 CNS
SF-295 CNS = tested on: SF-295 CNS
SF-539 CNS = tested on: SF-539 CNS
UACC-257 melanoma = tested on: UACC-257 melanoma
M14 melanoma = tested on: M14 melanoma

Measured: growth

CNc1sc(S(=O)(=O)NC)nc1S(=O)(=O)c1ccc(C)cc1
inactive: DU-145 prostate 107% | K-562 leukemia 97.5% | MALME-3M melanoma 110% | MDA-MB-231 breast 101% | RXF 393 renal 108% | SF-268 CNS 103% | SF-295 CNS 93.6% | SF-539 CNS 98.6% | UACC-257 melanoma 100% | M14 melanoma 101%

COCCOc1ccc2ncc(C#Cc3cncc(C(=O)Nc4ccc(CN5CCN(C)CC5)c(C(F)(F)F)c4)c3)n2n1
active: DU-145 prostate 7.72% | K-562 leukemia -18% | MALME-3M melanoma -72.3% | MDA-MB-231 breast -28.5% | RXF 393 renal -91.2% | SF-268 CNS -19.6% | SF-539 CNS 8.57% | M14 melanoma -90.5%
inactive: SF-295 CNS 31% | UACC-257 melanoma 28.1%

Cc1ccc(S(=O)(=O)NCCCNc2nccc(-c3[nH]c(-c4ccccc4)nc3-c3ccc(F)c(O)c3)n2)cc1
active: MALME-3M melanoma 2.9%
inactive: DU-145 prostate 98.6% | K-562 leukemia 30.4% | MDA-MB-231 breast 71.1% | RXF 393 renal 97.9% | SF-268 CNS 105% | SF-295 CNS 94.9% | SF-539 CNS 105% | UACC-257 melanoma 23.8% | M14 melanoma 22.9%

COc1cc2cc(Oc3ccc(NC(=O)c4cc(C(F)(F)F)cc(C(F)(F)F)c4)cc3)c(C)nc2cc1OCCN1CCOCC1
active: RXF 393 renal 1.66%
inactive: DU-145 prostate 87.1% | K-562 leukemia 26.5% | MALME-3M melanoma 69.7% | MDA-MB-231 breast 75.7% | SF-268 CNS 72.6% | SF-295 CNS 29.7% | SF-539 CNS 59.4% | UACC-257 melanoma 57.3% | M14 melanoma 60.5%

NC(=O)c1c(NC(=O)c2ccc(C(F)(F)F)cc2)sc2c1CCC(=O)C2
inactive: DU-145 prostate 59% | SF-268 CNS 13.2%
active: K-562 leukemia 7.94% | MALME-3M melanoma -22.4% | MDA-MB-231 breast -14.5% | RXF 393 renal -5.39% | SF-295 CNS 4.24% | SF-539 CNS -74.3% | UACC-257 melanoma -18% | M14 melanoma -22%

CCN(CC)S(=O)(=O)c1ccc(-c2nc(C(Cl)Cl)nc3cc(-c4ccc(F)cc4)nn23)cc1
active: MDA-MB-231 breast 1.34% | RXF 393 renal -30.2%
inactive: DU-145 prostate 16% | K-562 leukemia 34.6% | MALME-3M melanoma 57.6% | SF-268 CNS 48.5% | SF-295 CNS 32.6% | SF-539 CNS 18.4% | UACC-257 melanoma 67.7% | M14 melanoma 47.1%

Cc1[nH]c(C(=O)Nc2ccc(C(N)=O)cc2N2CCOC(C)C2)c(Cl)c1Cl (stereo not given)
inactive: DU-145 prostate 104% | K-562 leukemia 92.2% | MALME-3M melanoma 99.1% | MDA-MB-231 breast 95.7% | RXF 393 renal 102% | SF-268 CNS 98.8% | SF-295 CNS 103% | SF-539 CNS 95.7% | UACC-257 melanoma 108% | M14 melanoma 101%

NC(=O)n1c(=O)n(-c2cccc(C(F)(F)F)c2)c(=O)c2cc(-c3ccc(F)cc3F)ccc21
active: K-562 leukemia 5.61% | MALME-3M melanoma -18.8% | MDA-MB-231 breast -24% | RXF 393 renal -2.52% | SF-295 CNS -10.1% | UACC-257 melanoma -13.5%
inactive: DU-145 prostate 23.3% | SF-268 CNS 16.6% | SF-539 CNS 15.5% | M14 melanoma 11.1%

O=C(CSc1nc2ccccc2c(=O)n1-c1ccccc1)N/N=C/c1ccc(Oc2ccc(Br)cc2)cc1
inactive: DU-145 prostate 38.3% | K-562 leukemia 62.5% | MALME-3M melanoma 54.9% | MDA-MB-231 breast 50.9% | RXF 393 renal 62.2% | SF-268 CNS 84.3% | SF-295 CNS 83.7% | SF-539 CNS 68.7% | UACC-257 melanoma 93.7% | M14 melanoma 56.3%

Cc1ccc(NC2=C(Cl)C(=O)c3nc(C)ccc3C2=O)c(C)c1
active: DU-145 prostate -1.93% | K-562 leukemia 2.95% | SF-295 CNS -29.9% | SF-539 CNS -61.9% | UACC-257 melanoma -80.6% | M14 melanoma -58.3%
inactive: MALME-3M melanoma 13.9% | MDA-MB-231 breast 11.9% | RXF 393 renal 31.1% | SF-268 CNS 24.8%

Cn1ncc2c(C(=O)c3ccc(F)cc3)nc(C(C)(C)C)nc21
inactive: DU-145 prostate 102% | K-562 leukemia 104% | MALME-3M melanoma 89.7% | MDA-MB-231 breast 102% | RXF 393 renal 94.1% | SF-268 CNS 97.3% | SF-295 CNS 99.6% | SF-539 CNS 97.1% | UACC-257 melanoma 94.3% | M14 melanoma 100%

C1=CC(c2nn3c(-c4ccccc4)nnc3s2)=Cc2ccccc2O1
inactive: DU-145 prostate 84.8% | K-562 leukemia 43.5% | MALME-3M melanoma 74.1% | MDA-MB-231 breast 78.3% | RXF 393 renal 22.7% | SF-268 CNS 77.8% | SF-295 CNS 97.9% | SF-539 CNS 71.7% | UACC-257 melanoma 67.8% | M14 melanoma 65%

COc1ccc(OC)c(NC(=O)CCCCCCNC(=O)C(O)(O)C(F)(F)F)c1
inactive: DU-145 prostate 34.9% | K-562 leukemia 19.4% | MALME-3M melanoma 24.9% | MDA-MB-231 breast 61.6% | SF-268 CNS 55% | SF-295 CNS 20.6% | SF-539 CNS 46% | UACC-257 melanoma 41.2% | M14 melanoma 46.8%
active: RXF 393 renal 1.79%

O=C(Nc1ccccc1)Nc1nc2ccc([N+](=O)[O-])cc2[nH]1
inactive: DU-145 prostate 56.3% | K-562 leukemia 43.4% | MALME-3M melanoma 40.1% | MDA-MB-231 breast 74.9% | RXF 393 renal 60% | SF-268 CNS 71.5% | SF-295 CNS 66.3% | SF-539 CNS 61.7% | UACC-257 melanoma 57.4% | M14 melanoma 58.2%

O=c1[nH][nH]c(-c2ccc(F)cc2)c1-c1nc2ccccc2s1
inactive: DU-145 prostate 104% | K-562 leukemia 98.1% | MALME-3M melanoma 84% | MDA-MB-231 breast 85% | RXF 393 renal 99.7% | SF-268 CNS 98.1% | SF-295 CNS 103% | SF-539 CNS 94.8% | UACC-257 melanoma 107% | M14 melanoma 89.1%

O=C(/C=C/c1cc(Cl)ccc1Cl)Nc1ncc(Cc2ccc(Cl)cc2)s1
active: K-562 leukemia 9.62% | MDA-MB-231 breast 6.75% | SF-295 CNS -2.3% | SF-539 CNS -22.6% | M14 melanoma 5.98%
inactive: DU-145 prostate 14.8% | MALME-3M melanoma 49% | RXF 393 renal 33.7% | SF-268 CNS 34.7% | UACC-257 melanoma 49.1%

O=C(CSc1nc2ccccc2c(=O)n1-c1ccc(Cl)cc1)N/N=C/c1ccc(Oc2ccc(Cl)cc2)cc1
inactive: DU-145 prostate 13.1% | K-562 leukemia 23% | MDA-MB-231 breast 30.4% | SF-268 CNS 55.8% | SF-295 CNS 64.7% | SF-539 CNS 69.7% | UACC-257 melanoma 59%
active: MALME-3M melanoma -39.4% | RXF 393 renal -43.8% | M14 melanoma -39.4%

O=[N+]([O-])c1ccc(NC(=S)NNC(=S)Nc2ccc(Br)cc2)cc1
inactive: DU-145 prostate 104% | K-562 leukemia 49.1% | MALME-3M melanoma 89.4% | MDA-MB-231 breast 91.6% | RXF 393 renal 103% | SF-268 CNS 101% | SF-295 CNS 72.6% | SF-539 CNS 95.2% | UACC-257 melanoma 95.2% | M14 melanoma 87.9%

COC(=O)c1cccc(NC2=C(Cl)C(=O)c3nc(C)ccc3C2=O)c1
inactive: DU-145 prostate 105% | MALME-3M melanoma 87.5% | MDA-MB-231 breast 62.6% | RXF 393 renal 59.7% | SF-268 CNS 99.5% | SF-295 CNS 107% | SF-539 CNS 111% | UACC-257 melanoma 62% | M14 melanoma 98.3%
active: K-562 leukemia 6.34%

C#CCOc1cccc(-c2nc(N)nc(Nc3ccccc3SSc3ccccc3Nc3nc(N)nc(-c4cccc(OCC#C)c4)n3)n2)c1
active: SF-268 CNS -11.5% | SF-295 CNS -69.8%
inactive: DU-145 prostate 55.2% | K-562 leukemia 43.5% | MALME-3M melanoma 96.8% | MDA-MB-231 breast 48.1% | RXF 393 renal 81.8% | SF-539 CNS 59.2% | UACC-257 melanoma 108% | M14 melanoma 66.6%

COc1ccccc1Cn1cc(C#N)c(N)c1C(=O)c1ccc(Br)cc1
inactive: DU-145 prostate 104% | K-562 leukemia 83.2% | MALME-3M melanoma 96% | MDA-MB-231 breast 88.7% | RXF 393 renal 92.1% | SF-268 CNS 96.2% | SF-295 CNS 93% | SF-539 CNS 99.8% | UACC-257 melanoma 100% | M14 melanoma 98.5%

CC(=O)OC[C@@]12Oc3c(cccc3-c3ccc(O)c4c3O[C@]3(COC(C)=O)C(=C4O)C(=O)C[C@H](C)[C@@H]3OC(C)=O)C(O)=C1C(=O)C[C@H](C)[C@@H]2OC(C)=O
active: MALME-3M melanoma -15.5% | MDA-MB-231 breast 5.9% | SF-295 CNS -21.9% | UACC-257 melanoma -8.95%
inactive: DU-145 prostate 20.7% | K-562 leukemia 11.6% | RXF 393 renal 11.9% | SF-268 CNS 17.2% | SF-539 CNS 18.4% | M14 melanoma 21.8%

CCCC[n+]1ccc(SCC(=O)n2ccc3ccccc32)c2ccccc21
inactive: DU-145 prostate 94.6% | K-562 leukemia 66.9% | MALME-3M melanoma 95.9% | MDA-MB-231 breast 92.4% | RXF 393 renal 94.9% | SF-268 CNS 101% | SF-295 CNS 96.5% | SF-539 CNS 103% | UACC-257 melanoma 95.7% | M14 melanoma 98.8%

CC(=O)OC[C@]12CC[C@@H](C(=O)/C=C/c3cccnc3)[C@@H]1[C@H]1CC[C@@H]3[C@@]4(C)CC[C@H](OC(C)=O)C(C)(C)[C@@H]4CC[C@@]3(C)[C@]1(C)CC2
inactive: DU-145 prostate 45.7% | K-562 leukemia 13.1% | SF-268 CNS 42.2% | SF-295 CNS 29.7% | M14 melanoma 12.2%
active: MALME-3M melanoma -66.3% | MDA-MB-231 breast -40.5% | RXF 393 renal -71.6% | SF-539 CNS -52.7% | UACC-257 melanoma -4.75%

CCCc1[nH]c(-c2cc(N)ccc2Cl)c2c1C(=O)CCCC2
inactive: DU-145 prostate 107% | K-562 leukemia 93.1% | MALME-3M melanoma 93.7% | MDA-MB-231 breast 100% | RXF 393 renal 102% | SF-268 CNS 97.3% | SF-295 CNS 80.8% | SF-539 CNS 98.3% | UACC-257 melanoma 104% | M14 melanoma 107%

Cc1ccc(N2CCN(C3=C(Cl)C(=O)c4ncccc4C3=O)CC2)cc1
inactive: DU-145 prostate 51.7% | MALME-3M melanoma 52.8% | MDA-MB-231 breast 24.5% | RXF 393 renal 12.5% | SF-268 CNS 80.2% | SF-295 CNS 97.5% | SF-539 CNS 86.6% | UACC-257 melanoma 29.6% | M14 melanoma 70.3%
active: K-562 leukemia 6.28%

— PubChem BioAssay (NCI)
